JMJD2A Tudor – inhibitors of human JMJD2A Tudor domain; O75164; AlphaScreen JMJD2A-Tudor / H3K4me3 peptide binding; Potency, µM (top dose mostly 114 µM), for the others: top-dose activity change, negative = inhibition, usual class: inhibitors; 4.4% of 390,000 active; AID 504339; also: potency is read from the fitted curve at half-maximal effect; % is scaled to controls: 0 for no effect and ±100 for the full control effect; nearly all actives have a fitted effect of over 50% in size
HP1b binding inh – blocks HP1-beta chromodomain binding to methylated histone tails; P83916; AlphaScreen HP1-beta / biotin-H3K9me3 peptide binding; Potency, µM (series often up to 114 µM), inactives show at the top dose activity change, negative = inhibition, usual class: inhibitors; 0.56% of 390,000 active; AID 540317; also: potency is read from the fitted curve at half-maximal effect; nearly all actives have a fitted effect of over 70% in size
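HP1-beta protein (50 nM final) preincubated 30 min at room temperature with biotinylated H3(1-18)K9me3 peptide (50 nM) in PBS pH 7.4, 0.01% Tween-20, then compound added for 30 min. AlphaScreen streptavidin donor/nickel chelate acceptor beads (10 ug/mL final), 30 min dark, luminescence read.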
BAZ2B inh – blocks human BAZ2B | 4.4% of 360,000 active | Q9UIF8 | AlphaScreen BAZ2B-H3K14Ac peptide displacement | Potency, µM (highest dose often 114 µM), inactives show at the top dose activity change, negative = inhibition, usual class: inhibitors; also: potency is read from the fitted curve at half-maximal effect; % is scaled to controls: 0 for no effect and ±100 for the full control effect; nearly all actives have a fitted effect of over 60% in size
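Compounds, titrated to a top concentration of 110 uM, were incubated 30 min at room temperature with preformed BAZ2B/acetyl-K14 H3 peptide complex (50 nM each). Proximity signal was measured by AlphaScreen after 20 min with beads.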
G9a block – blocks human histone lysine methyltransferase G9a; G9a H3K9 monomethylation, AlphaScreen, 2 h; Potency, µM (highest dose often 102 µM), for inactives: at the top dose activity, negative = inhibition, hits mostly inhibitors; 8.8% of 350,000 active; AID 504332; also: potency is read from the fitted curve at half-maximal effect; % is scaled to controls: 0 for no effect and ±100 for the full control effect; nearly all actives have a fitted effect of over 75% in size
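Signal arises when biotinylated H3K9 peptide, once monomethylated, bridges streptavidin donor and antibody-captured acceptor beads. Enzyme at 20 nM was preincubated 15 min with test compounds; peptide 500 nM and SAM 20 uM then reacted for 2 h.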
PI5P4Ka inh – inhibitors of human PI5P4K alpha. P48426. PI5P4Kalpha enzyme, ADP-Glo luminescence, 60 min; stronger effect = lower value. max response, %. 1.2% of 330,000 active; active = max response of -50% or lower; inconclusive = between -30% and -50%; inactive = -30% or higher; also: value at the top dose of about 77 µM; % is scaled to controls: 0 for no effect and ±100 for the full control effect
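Human PI5P4Kalpha with substrate in 0.038 M HEPES pH 7.4, 0.28 mM EGTA, 0.1% CHAPS, 5% DMSO; reaction started with 5 microM ATP (final), 60 min at room temperature. ADP formed read by ADP-Glo luminescence.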
PLK1 PBD inh – blocks phosphopeptide binding to human PLK1 polo-box domain; Plk1 PBD binding of FITC phosphopeptide, fluorescence polarization; Potency, µM, inactives show max response, negative = inhibition, most hits filed as inhibitors; 2.8% of 360,000 active; AID 720504; also: potency is read from the fitted curve at half-maximal effect; series mostly up to about 57 µM; % is scaled to controls: 0 for no effect and ±100 for the full control effect; nearly all actives have a fitted effect of over 65% in size
Target sequence (P53350 whole entry, looked up, the tested form may be a part): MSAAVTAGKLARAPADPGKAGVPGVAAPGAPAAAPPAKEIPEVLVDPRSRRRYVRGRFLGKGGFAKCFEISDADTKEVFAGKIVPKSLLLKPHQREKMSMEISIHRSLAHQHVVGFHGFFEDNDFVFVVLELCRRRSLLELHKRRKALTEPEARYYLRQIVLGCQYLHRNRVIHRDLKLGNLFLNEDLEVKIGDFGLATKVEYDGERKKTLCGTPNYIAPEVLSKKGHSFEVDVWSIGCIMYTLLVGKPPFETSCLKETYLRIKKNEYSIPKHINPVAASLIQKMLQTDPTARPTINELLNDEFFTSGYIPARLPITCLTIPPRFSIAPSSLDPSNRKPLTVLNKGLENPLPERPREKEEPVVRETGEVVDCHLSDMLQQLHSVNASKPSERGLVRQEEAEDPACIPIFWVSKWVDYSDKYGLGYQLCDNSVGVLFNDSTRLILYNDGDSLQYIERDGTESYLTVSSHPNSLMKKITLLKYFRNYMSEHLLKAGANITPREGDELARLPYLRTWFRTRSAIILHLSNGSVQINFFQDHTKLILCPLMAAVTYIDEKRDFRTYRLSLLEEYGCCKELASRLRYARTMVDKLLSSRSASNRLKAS
* = called active by the depositor; ? = inconclusive; nt = not tested or not shown; [ ] = dose if it differs, or a comment. Compounds with a hit are over-represented: about 12% of the library has one in this group of screens. Unless noted, calls follow the shape of the dose curve; as a rule, active = well fitted curve in the direction sought with a large enough effect; inconclusive = small, poorly fitted or top-dose-only effect, or another doubt; inactive = no such curve, though single readings can be large; an effect the other way counts as inactive or inconclusive.

SMILES | JMJD2A Tudor | HP1b binding inh | BAZ2B inh | G9a block | PI5P4Ka inh | PLK1 PBD inh
COc1ccc(/C=C\c2cc(OC)c(OC)cc2CC[N+](C)(C)C)cc1OC | -24% | 2% | -28% | 13µM* | 0 | -1%
Cc1ccc(CN2CCCn3nc(C(=O)NCCc4ccc(Cl)cc4)cc3C2=O)cc1 | -13% | 3% | -33% | -3%[59 µM] | nt | nt
CC(=O)OCC(=O)[C@@]1(O)[C@H](OC(C)=O)C[C@H]2[C@@H]3CCC4=CC(=O)C=C[C@]4(C)[C@@]3(F)[C@@H](O)C[C@@]21C | nt | nt | nt | 37%[59 µM] | nt | nt
COc1ccc(CCNC(=O)CSc2nnnn2-c2cccc(C(C)=O)c2)cc1OC | -13% | 31% | -16% | 2%[59 µM] | nt | nt
O=C(c1cccc([N+](=O)[O-])c1)n1nc(-c2ccccc2)nc1NCc1ccccc1 | ? | -12% | -7% | 45µM* | 1 | -1%
COc1ccc(-n2nc([N+](=O)[O-])c(=NCCc3ccc(C)cc3)n2O)cc1 | 50µM* | ? | ? | ? | 0 | -7%
CCOc1ccccc1C1CC(=O)Nc2c1c(=O)n(C)c1ncnn21 (stereo not drawn) | -6% | 1% | -13% | ? | nt | nt
CC(C)(C)c1ccc(OCC(=O)Nc2ccc3c4c(cccc24)C(=O)NC3=O)cc1 | 79µM* | 8% | -5% | nt | -1 | ?
CN(Cc1ccccc1)/C(=N/O)c1cccc(Cl)c1 | -7% | 27% | -7% | 0% | 1 | 1%
COc1ccc(/C=C2\SC(=S)N(CCC(=O)Nc3ccc(C(=O)O)cc3)C2=O)cc1 | -101% | 50µM* | 35µM* | 20%[0.501 µM] | 0 | -30%
CC(=O)NNc1nc(-c2ccc(C)cc2)cs1 | -11%[11.4 µM] | 16% | -19% | 32µM* | 12 | -12%
CCOc1cc(/C=N/NC(=O)C(=O)NC2CC2)cc(Br)c1O | -1% | -3% | -2% | 8.9µM* | -14 | -3%
Cc1cc(C(=O)N/N=C/c2cc(Cl)cc([N+](=O)[O-])c2O)c2ccccc2n1 | 56µM* | ? | 40µM* | ? | -29 | -15%
COc1cc([N+](=O)[O-])cc(/C=N\NC(=O)C2COc3ccccc3O2)c1O (stereo not drawn) | 56µM* | 23% | 40µM* | ? | -21 | -3%
Cc1ccc(-n2c(C)cc(C(=S)N3CCOCC3)c2C)cc1C | 45µM* | ? | 50µM* | nt | nt | ?
COc1ccc(-c2sc3cc4c(cc3c2-c2ccc(OCCN3CCCCC3)cc2)OCO4)cc1 | ? | -14% | nt | nt | -2 | -15%
COc1ccccc1/C=C1\SC(=S)N(NS(=O)(=O)c2ccc(C)cc2)C1=O | ? | -18% | 50µM* | ? | ? | 27µM*
COc1ccc(C(=O)NC(=S)NNC(=O)c2ccc(NC(C)=O)cc2)cc1Br | -15% | 12% | -2% | 40µM* | -23 | -12%
COc1ccc(/C=C/C(=O)C2C(=O)C=C(C)OC2=O)cc1O (stereo not drawn) | -23% | -17% | 50µM* | -23%[59 µM] | -2 | -12%
CNC(=O)c1cccc(NC(=O)c2ccccc2OCc2ccccc2)c1 | -18% | 12% | 6% | 19% | 2 | -7%
O=C(c1ccc([N+](=O)[O-])cc1)N1CCSC1c1ccc(Br)cc1 (stereo not drawn) | -12%[11.4 µM] | 16µM* | ? | ? | 5 | 17µM*
O=C(COc1ccc([N+](=O)[O-])cc1)N(Cc1cccs1)C1CCS(=O)(=O)C1 (stereo not drawn) | -20% | 26% | -23% | -1% | ? | -23%
CCOc1ccc(N2CC(C(=O)Nc3cccc(S(=O)(=O)N4CCCCC4)c3)CC2=O)cc1 (stereo not drawn) | -21% | 12% | -9% | -30% | -3 | -9%
CC(C)Cn1c(-c2ccco2)csc1=Nc1cccnc1 | -31% | -9% | 32µM* | 45µM* | -27 | ?
O=C(Cn1nc2c(cc1=O)CCCC2)Nc1ccccc1C(F)(F)F | -10% | 19%[57 µM] | 5% | 8%[59 µM] | nt | nt
Cc1ccccc1Nc1nc(C#N)nc(NC2CCCC2)n1 | 3% | nt | nt | nt | nt | nt
COc1ccc(-c2nc(CCl)cs2)cc1OC | ? | 35% | -25% | 20µM* | -24 | ?

High-throughput results: PubChem BioAssay, National Center for Advancing Translational Sciences (NCATS)
